# Records with an inconclusive call do not appear. Where a call stands in place of a potency, no number is given. Calls of active or inactive are those of the source. The call rests on the fitted dose curve.
# Target: Retinoic acid receptor RXR-alpha (Homo sapiens) (UniProt P19793)
# Assay: qHTS assay for small molecule agonists of retinoid X receptor alpha signaling (AID 588544)
# Conditions: HEK293T RXRa-UAS-bla, beta-lactamase reporter, 18 h; series mostly up to 76.7 µM
# Description: NIH Chemical Genomics Center [NCGC] U.S. Environmental Protection Agency [EPA] National Institutes of Environmental Health Sciences [NIEHS] National Toxicology Program [NTP] NCGC Assay Overview The Retinoid X receptor (RXR), a nuclear hormone receptor is expressed in liver, spleen, placenta, epidermis, central nervous system. These receptors are able to form homo and heterodimers with other nuclear receptors and due to this heterodimerizing ability, RXR functions as master regulators producing diverse physiological effects. Three subtypes of RXR exist; alpha, beta and gamma. Retinoid X receptor alpha (RXR-alpha) has potential roles in metabolic signaling pathways, skin alopecia, dermal cysts, cardiac development, insulin sensitization etc. Therefore screening environmental chemicals on RXR-alpha signaling can be used for the studies focused on such therapeutic applications.
# NCGC Assay Protocol Summary Using a beta-lactamase reporter-gene under control of Retinoid X receptor--alpha (RXR-alpha) response element, a cell-based assay [GeneBLAzer (RXR-alpha -UAS-bla assay developed by Invitrogen] was used to measure RXR-alpha ligands signaling. GeneBLAzer RXR-alpha -UAS-bla HEK293T cells were used with assay medium containing 2% charcoal-stripped FBS. The assay was performed in clear bottom black Greiner 1536-well plates. 9-cis-retinoic acid was used in the screen as the positive control. Library compounds were measured for their ability to stimulate the reporter gene activity. Compounds were screened in a titration series in 1536-well format. The fluorescence intensity (405 nm excitation, 460/530 nm emission) was measured using an EnVision plate reader. Data was normalized relative to 9-cis-retinoic acid control (500 nM, 100%), and DMSO only wells (basal, 0%). Concentration-response titration points for each compound were fitted to the Hill equation yielding concentrations of half-maximal stimulation (EC50) and maximal response (efficacy) values. qHTS protocol for RXR-alpha beta-lactamase assay in agonist mode [Step] [Parameter] [Value] [Description] 1. Reagent; 6 uL; 2500 cells/well 2. Incubation; 37 C for 4 hrs 3. Compounds; 23 nL; 0.59 nM to 92 uM 4. Controls (9-cis-retinoic acid); 23 nL, - One column with dose response, start 38 uM, 1:3 dilutions in duplicates - Final concentrations of 500 nM and 50 nM in two columns 5. Incubation; 37 C for 18 hrs 6. Detection reagent; 1 uL of CCF4-dye 7. Incubation; RT for 2 hrs 8. Detection; Fluorescence; Envision plate reader
# Retinoic acid receptor RXR-alpha (Homo sapiens), sequence (P19793 whole entry, looked up): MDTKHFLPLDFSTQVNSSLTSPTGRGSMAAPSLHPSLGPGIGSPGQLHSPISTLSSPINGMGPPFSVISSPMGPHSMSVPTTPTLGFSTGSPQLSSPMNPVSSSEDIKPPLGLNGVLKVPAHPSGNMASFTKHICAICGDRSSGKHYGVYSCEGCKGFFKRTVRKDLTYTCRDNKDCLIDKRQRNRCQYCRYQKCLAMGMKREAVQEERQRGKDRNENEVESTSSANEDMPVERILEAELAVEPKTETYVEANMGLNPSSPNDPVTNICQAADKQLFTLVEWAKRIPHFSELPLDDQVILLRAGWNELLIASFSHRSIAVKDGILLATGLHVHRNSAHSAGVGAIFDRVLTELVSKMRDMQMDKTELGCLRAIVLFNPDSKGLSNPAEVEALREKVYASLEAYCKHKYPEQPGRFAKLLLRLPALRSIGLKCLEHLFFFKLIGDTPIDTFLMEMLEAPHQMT
row,SMILES,Potency
1,BrCCBr,inactive
2,C=C(Cl)Cl,inactive
3,O=NN(c1ccccc1)c1ccccc1,inactive
4,Cc1ccc(O)c(C)c1,inactive
5,Cc1ccc([N+](=O)[O-])cc1C,inactive
6,Clc1nc(Cl)nc(Nc2ccccc2Cl)n1,inactive
7,Cc1cccc([N+](=O)[O-])c1,inactive
8,ClC(Cl)=C(Cl)C(Cl)=C(Cl)Cl,inactive
9,CC(C)(C)OO,inactive
10,CCc1cccc(CC)c1N(COC)C(=O)CCl,inactive
11,CCOc1ccc(N)cc1,inactive
12,O=C(Cl)C(Cl)(Cl)Cl,inactive
13,ClCBr,inactive
14,CCCC(=O)Cl,inactive
15,O=C=NC1CCCCC1,inactive
16,CCS(=O)CCSP(=O)(OC)OC (stereo not given),inactive
17,C[N+](C)(C)Cc1ccccc1,inactive
18,Nc1ccc(Br)cc1,inactive
19,COP(=S)(OC)Oc1ccc([N+](=O)[O-])cc1,inactive
20,CCC(=O)Nc1ccc(Cl)c(Cl)c1,inactive

row,SMILES,Potency
1,Clc1ccc2ccccc2c1,inactive
2,c1nc[nH]n1,inactive
3,COC(=O)NC(=S)Nc1ccccc1NC(=S)NC(=O)OC,inactive
4,COc1ccc(N)cc1,inactive
5,C=CC(=C)C,inactive
6,ClC(Cl)(Cl)c1ccccc1,inactive
7,CNC(=O)Oc1ccccc1OC(C)C,inactive
8,CCCCCCCC(=O)Cl,inactive
9,Oc1ccc(Cl)cc1Cl,inactive
10,CC(C)Nc1nc(Cl)nc(NC(C)C)n1,inactive
11,OCC1CO1 (stereo not given),inactive
12,CC(=O)[O-].CC(=O)[O-].O.O.O.[Pb+2],inactive
13,C=CC1CC=CCC1 (stereo not given),inactive
14,C=CC(N)=O,inactive
15,CC(C)(C)C(=O)C(Oc1ccc(Cl)cc1)n1cncn1 (stereo not given),inactive
16,COc1ccc(C=O)cc1OC,inactive
17,C=CC(=O)OCC,inactive
18,CC(C)(OO)c1ccccc1,inactive
19,Cc1cccc(O)c1,inactive
20,C=CCOC(C)=O,inactive
